Out of some 5,500 compounds screened, about 2,000 (36%) were called active. Inconclusive results (about 18%) are left out. No stated cut-off is given here; in the data, active means normalized growth mostly below about 0.91 (no sharp cut-off); inconclusive means no clear call, values can overlap the other calls; inactive means mostly above about 0.92. Some of the results follow.
Experiment: chemical genetic growth profiling, strain panel (AID 1159580);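 further: tested at 20 µM; growth read once vehicle control cultures reached saturation at 30 °C; 1 = growth at the plate median or of vehicle wells; lower values mean less growth of the strain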
Conditions: S. cerevisiae deletion strains, growth OD

Measured: normalized growth

CC(=O)NC(CCC(=O)O)C(=O)O (stereo not drawn)
active: locus YHR087W, strain rtc3, active compounds read low 1.13 [resistant]
inactive: locus YAL013W, strain DEP1, active compounds read low 0.985 | locus YBR229C, strain ROT2, active compounds read low 0.966 | locus YCL061C, strain MRC1, active compounds read low 0.984 | locus YDL101C, strain DUN1, active compounds read low 0.96 | locus YDR150W, strain NUM1, active compounds read low 0.974 | locus YEL061C, strain CIN8, active compounds read low 0.975 | locus YGR078C, strain PAC10, active compounds read low 0.983 | locus YHR030C, strain SLT2, active compounds read low 0.973 | locus YJR043C, strain POL32, active compounds read low 0.976 | locus YJR075W, strain HOC1, active compounds read low 0.99 | locus YKL190W, strain CNB1, active compounds read low 0.99 | locus YLR039C, strain RIC1, active compounds read low 0.978 | locus YLR058C, strain SHM2 (second series), active compounds read low 0.981 | locus YLR085C, strain ARP6, active compounds read low 0.975 | locus YLR262C, strain YPT6, active compounds read low 1.01 | locus YML094W, strain GIM5, active compounds read low 0.981 | locus YMR219W, strain ESC1, active compounds read low 0.975 | locus YMR263W, strain SAP30, active compounds read low 0.987 | locus YMR307W, strain GAS1, active compounds read low 1.1 | locus YNL153C, strain GIM3, active compounds read low 0.978 | locus YNL298W, strain CLA4 (second series), active compounds read low 0.984 | locus YNL322C, strain KRE1, active compounds read low 0.984 | locus YNR030W, strain Alg12, active compounds read low 1.02 | locus YOL006C, strain TOP1, active compounds read low 0.964 | locus YPL055C, strain LGE1, active compounds read low 1.03 | locus YPL241C, strain CIN2, active compounds read low 0.973 | locus YPR135W, strain CTF4, active compounds read low 0.969

Reference: PubChem BioAssay AID1159580 (chemical genetic matrix, 2015)
